According to PubChem BioAssay AID1159580 (chemical genetic matrix, 2015):
“And” between values parts separate entries of the source, which are not always exact repeats. Equal entries are not always repeated. Among all 5,500 compounds or so, about 2,000 (36%) were called active. Roughly 18% stayed inconclusive and do not appear here. Rule as the data show it: active = normalized growth mostly below about 0.91 (no sharp cut-off); inconclusive = no clear call, values can overlap the other calls; inactive = mostly above about 0.92. This is one part of the list.

Test: chemical genetic growth profiling, strain panel (AID 1159580);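 also: tested at 20 µM; growth read once vehicle control cultures reached saturation at 30 °C; 1 = growth at the plate median or of vehicle wells; lower values mean less growth of the strain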
Conditions: S. cerevisiae deletion strains, growth OD

Measured: normalized growth

CC[N+](C)(C)c1cccc(O)c1
inactive: locus YAL013W, strain DEP1, active compounds read low 0.992 and 1.06 | locus YAL021C, strain ccr4, active compounds read low 1.02 | locus YAL026C, strain drs2, active compounds read low 0.993 | locus YAL030W, strain snc1, active compounds read low 1.01 | locus YAL040C, strain CLN3, active compounds read low 0.997 | locus YBL061C, strain skt5, active compounds read low 1 | locus YBR009C, strain hhf1, active compounds read low 0.964 | locus YBR021W, strain FUR4, active compounds read low 0.996 | locus YBR023C, strain chs3, active compounds read low 1.02 | locus YBR171W, strain sec66, active compounds read low 1 | locus YBR229C, strain ROT2, active compounds read low 0.983 | locus YBR231C, strain swc5, active compounds read low 1.03 | locus YBR279W, strain paf1, active compounds read low 1.01 | locus YCL011C, strain gbp2, active compounds read low 1.02 | locus YCL016C, strain dcc1, active compounds read low 1.02 | locus YCL029C, strain bik1, active compounds read low 0.966 | locus YCL061C, strain MRC1 (second series), active compounds read low 1 | locus YCL061C, strain MRC1, active compounds read low 1.02 | locus YCL069W, strain vba3, active compounds read low 1.01 | locus YCR088W, strain abp1, active compounds read low 1.01 | locus YDL005C, strain med2, active compounds read low 1.02 | locus YDL035C, strain GPR1, active compounds read low 1.01 | locus YDL040C, strain nat1, active compounds read low 1.01 | locus YDL074C, strain BRE1, active compounds read low 0.984 | locus YDL101C, strain DUN1, active compounds read low 0.979 | locus YDL134C, strain PPH21, active compounds read low 0.984 | locus YDL185W, strain tfp1, active compounds read low 0.972 | locus YDL192W, strain arf1, active compounds read low 0.992 | locus YDR001C, strain nth1, active compounds read low 1 | locus YDR069C, strain doa4, active compounds read low 1.02 | locus YDR101C, strain arx1, active compounds read low 0.966 | locus YDR137W, strain rgp1, active compounds read low 1.04 | locus YDR150W, strain NUM1, active compounds read low 0.996 and 1 | locus YDR159W, strain sac3, active compounds read low 0.993 | locus YDR162C, strain NBP2, active compounds read low 0.999 | locus YDR195W, strain ref2 1.01 | locus YDR297W, strain sur2, active compounds read low 1.01 | locus YDR318W, strain mcm21, active compounds read low 0.971 | locus YDR334W, strain swr1, active compounds read low 1.01 | locus YDR335W, strain msn5, active compounds read low 1.01 | locus YDR363W, strain ESC2, active compounds read low 1.01 | locus YDR388W, active compounds read low 0.978 | locus YDR392W, strain spt3, active compounds read low 0.92 | locus YDR502C, strain sam2, active compounds read low 0.975 | locus YEL003W, strain gim4, active compounds read low 0.995 | locus YEL037C, strain rad23, active compounds read low 0.999 | locus YEL061C, strain CIN8 (second series), active compounds read low 1.01 | locus YEL061C, strain CIN8, active compounds read low 0.994 | locus YER002W, strain NOP16, active compounds read low 0.998 | locus YER015W, strain faa2, active compounds read low 0.999 | locus YER016W, strain bim1, active compounds read low 1.01 | locus YER110C, active compounds read low 0.97 | locus YER111C, strain swi4, active compounds read low 0.998 | locus YER155C, strain BEM2 (second series), active compounds read low 1.02 | locus YER155C, strain BEM2, active compounds read low 0.949 | locus YER167W, strain BCK2, active compounds read low 0.995 | locus YFR010W, strain ubp6, active compounds read low 1 | locus YGL078C, strain dbp3, active compounds read low 0.982 | locus YGL086W, strain mad1, active compounds read low 1 | locus YGL167C, strain pmr1, active compounds read low 1.01 | locus YGL173C, strain kem1, active compounds read low 1.02 | locus YGL227W, strain vid30, active compounds read low 1.02 | locus YGL240W, strain doc1, active compounds read low 1.03 | locus YGL248W, strain PDE1, active compounds read low 0.997 | locus YGL253W, strain hxk2, active compounds read low 1.02 | locus YGR078C, strain PAC10, active compounds read low 0.995 and 0.986 | locus YGR135W, strain pre9, active compounds read low 0.973 | locus YGR229C, strain SMI1, active compounds read low 1.01 | locus YGR252W, strain gcn5, active compounds read low 1.06 | locus YHR013C, strain ard1, active compounds read low 1.06 | locus YHR027C, strain rpn1, active compounds read low 1.01 | locus YHR030C, strain SLT2, active compounds read low 0.988 and 1.01 | locus YHR079C, strain IRE1 (second series), active compounds read low 0.982 | locus YHR079C, strain IRE1, active compounds read low 0.99 | locus YHR094C, strain hxt1, active compounds read low 0.976 | locus YHR129C, strain ARP1, active compounds read low 0.987 | locus YHR142W, strain chs7, active compounds read low 1 | locus YHR200W, strain rpn10, active compounds read low 0.968 | locus YIL066C, strain RNR3, active compounds read low 0.985 | locus YIL073C, strain SPO22, active compounds read low 0.982 | locus YIL125W, strain kgd1, active compounds read low 0.997 | locus YIR030C, strain dcg1, active compounds read low 0.974 | locus YJL092W, strain hpr5, active compounds read low 1.01 | locus YJL095W, strain BCK1 (second series), active compounds read low 1.01 | locus YJL095W, strain BCK1, active compounds read low 0.973 and 1.02 | locus YJL115W, strain asf1, active compounds read low 1.01 | locus YJL129C, strain trk1, active compounds read low 1.02 | locus YJL134W, strain LCB3, active compounds read low 0.991 | locus YJL154C, strain vps35, active compounds read low 1 | locus YJL164C, strain tpk1, active compounds read low 0.996 | locus YJL166W, strain qcr8, active compounds read low 1.04 | locus YJL168C, strain set2, active compounds read low 0.979 | locus YJL187C, strain SWE1 (second series), active compounds read low 0.977 | locus YJL187C, strain SWE1, active compounds read low 1.01 | locus YJR043C, strain POL32, active compounds read low 0.984 | locus YJR066W, strain TOR1, active compounds read low 0.931
